Values joined by “and” are separate entries in the source; they are usually repeats but may differ in a detail not shown here. Equal entries are not always repeated. Inconclusive results are not listed. Some compounds were tested as several samples or in several runs, with calls that do not always agree. Active and inactive are the calls of the source. Rule for the calls: active = hit-call score of the fitted dose curve at least 0.9, where 1 is the maximum; inconclusive = response in the unintended direction; inactive = score below 0.9.

Broadly, the AC50 is the midpoint of the concentration-response curve, whichever way the signal moves.

The nature of the experiment: TOX21_p53_BLA_p3_viability: Viability Assessment in the Tox21 HCT-116 p53 Agonism Beta-lactamase Assay, Phase 3 (AID 2283593).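 Note: cells exposed to compound for 16 h before reading.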 The source says:
TOX21_p53_BLA_p3 is a cell-based, single-readout assay that uses HCT116, a human intestinal cell line, […] in a 1536-well plate.TOX21_p53_BLA_p3_viability is an assay readout measuring cellular ATP content and detected with CellTiter-Glo Luciferase-coupled ATP quantitation.TOX21_p53_BLA_p3_viability used a type of viability reporter where loss-of-signal activity can be used to understand changes in the cell viability. Furthermore, this assay endpoint can be referred to as a secondary readout, because this assay has produced multiple assay endpoints where this one serves a viability function. To generalize the intended target to other relatable targets, this assay endpoint is annotated to the cell cycle intended target family, where the subfamily is cytotoxicity.
Thawing Method: Place 14 mL of pre-warmed thaw medium into a 15 mL of conical tub. Remove the vial of cells to be thawed from liquid nitrogen and thaw rapidly by placing at 37C in a water bath with gentle agitation for 1-2 minutes. Decontaminate the vial by wiping with 70% ethanol before opening in a biological safety cabinet. Transfer the vial contents drop-wise into 14 mL of thaw medium in a sterile 15-mL conical tub. Centrifuge cells at 900 rpm for 4 minutes and resuspend in thaw medium. Transfer contents to the T75 tissue culture flask containing Thaw Medium and place flask in a humidified 37C/5% CO2 incubator. Switch to growth medium at first passage.Propagation Method: Aspirate medium, rinse once in DPBS, add 0.25% Trypsin/EDTA and swirl to coat the cell evenly. Add an equal volume of Growth Medium to inactivate Trypsin after 2-3 minutes incubation at 37C. Centrifuge cells at 900 rpm for 4 minutes and resuspend in growth medium. Cell should be passage or fed at least twice a week.Assay Protocol: Harvest cells from culture in growth medium and resuspend in assay medium. 2.2 Dispense 4000 cells/5 uL/well into 1536-well black/clear bottom plates using a Multidrop dispenser. After the cells were incubated at 37C for 5 hours, 23 nL of compounds dissolved in DMSO were transferred to the assay plate by a PinTool resulting in a 217-fold dilution. Incubate the plates for 16 hours at 37C, 5% CO2. Add 1 uL of 6X LiveBLAzer FRET B/G (CCF4-AM) Substrate Mixture to each well using a BioRAPTR dispenser and incubate the plates at room temperature for 2 hours. Measure fluorescence intensity at 460 and 530 nm emission and 405 nm excitation by an Envision detector. Data is expressed as the ratio of 460nm/530nm emissions. Add 4 uL of Cell-titer Glo to each well using BioRAPTR and incubate the plates at room temperature for […]. For cell viability readout that measures cytotoxicity, 4 ul/well of CellTiter-Glo reagent was added into the assay plates using a Flying Reagent Dispenser. After 30 min incubation at room temperature, the luminescence intensity in the plates was measured using a ViewLux plate reader.
Take `CCN(CC)CC`: the outcome was inactive.
As to `O=c1cc(-c2ccccc2)oc2ccc3ccccc3c12`, the compound was called inactive.
On the same count and under the same terms, for `O=C(Nc1cccc([N+](=O)[O-])c1)c1cc2ccccc2cc1O` the value was “inactive”.
On the same count and under the same terms, for `c1cnc2c(c1)ccc1cccnc12` the value was “inactive”.
On the same count and under the same terms, for `NNc1nc(-c2ccc([N+](=O)[O-])cc2)cs1` the value was “inactive”; for `CCOC(=O)CN[C@@H](C(=O)N1CC[C@H]1C(=O)NCc1ccc(/C(N)=N/O)cc1)C1CCCCC1`, “inactive”; for `CNNCc1ccc(C(=O)NC(C)C)cc1`, “inactive”.
On to `CC(C)(C)c1ccc(CCC=O)cc1`, for which the outcome was inactive.
Take `CCCCCCOC(=O)c1ccc(O)cc1`: the call was inactive.
Turning to `Oc1c(Cl)cc(Cl)cc1Sc1cc(Cl)cc(Cl)c1O`, the AC50 was 73.1 µM (active) and 36.2 µM (active) and 1.49 µM (active); the outcome was inactive.
In the case of `Cc1ccc(S(=O)(=O)O)cc1`, the compound was classed as inactive.
As for `CCCCCCCCCC=CCC1CC(=O)OC1=O` (stereo not given), the compound was called inactive.
Consider `CCCCCCCCCCCC(=O)NCCCN(C)C`, for which the AC50 is 47.3 µM (active).
Regarding `C[C@]12CC[C@@H]3c4ccc(O)cc4CC[C@H]3[C@@H]1CC[C@@H]2OC(=O)CCC1CCCC1`, the result was inactive.
`CCC(=O)C=Cc1ccc(OC)cc1`: the compound was classed as inactive.
Regarding `Nc1ccc(O)c(C(=O)O)c1`, the compound was classed as inactive.
Consider `O=C(c1ccccc1)c1ccccc1`, for which the compound was classed as inactive.
On to `O=C(O)c1cccc(C(=O)O)n1`, for which the outcome was inactive.
The same measure, in the same setting: for `O=C(CCCN1CCC(O)(c2ccc(Cl)cc2)CC1)c1ccc(F)cc1` the value was “inactive”; for `CC(C)C=O`, “inactive”; for `C=CC(C)(CCC=C(C)C)OC(C)=O` (stereo not given), “inactive”.
Still for that read-out and setting: for `O=C(NO)c1ccccc1` the value was “inactive”; for `COC(=O)CC(C(C)=O)C(=O)OC` (stereo not given), “inactive”; for `CC(C)(O)C(=O)c1ccccc1`, “inactive”.
Turning to `CCCCc1oc2ccccc2c1C(=O)c1cc(I)c(OCCN(CC)CC)c(I)c1`, the concentration at half-maximal activity (AC50) was 32.3 µM (active) and 51.8 µM (active); the compound was called inactive.
For the compound `CCCCCCCCCCCCCC[n+]1ccccc1`, the compound was called inactive.
Same read-out and setting: for `CC(C)(C)C1CCCCC1O` (stereo not given) the value was “inactive”.
Turning to `CCCCCCc1ccc(N)cc1`, the compound was called inactive.
For `Cc1ccccc1C(OCCN(C)C)c1ccccc1` (stereo not given), the call was inactive.
Consider `CCCCCCCCCCCCCCCCCC[N+](C)(C)Cc1ccccc1`, for which the concentration at half-maximal activity (AC50) was 24.4 µM (active).
With `CCCCCC(C)OC(=O)COc1ccc(Cl)c2cccnc12` (stereo not given), the call was inactive.
The same measure, in the same setting: for `O=S(=O)(O)c1ccc2cc(O)ccc2c1` the value was “inactive”; for `Oc1ccc(Cc2ccccc2O)cc1`, “inactive”; for `CCOCCOCC`, “inactive”.
Same read-out and setting: for `COc1cc([N+](=O)[O-])ccc1N` the value was “inactive”; for `CCOC(C)=O`, “inactive”; for `NS(=O)(=O)O`, “inactive”.
As for `O=C(c1cc(O)c(O)c(O)c1)c1ccc(O)c(O)c1O`, the result was inactive.

The values above are taken from PubChem BioAssay (EPA / NIEHS).
